Measurements from PubChem BioAssay (NCI).
The panel holds about 83,000 compounds, 20% with a hit somewhere; the sample as a whole holds those more often.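 Compound tested at a single concentration for 48 hours in 96-well plates; a percent growth value below 10 was scored as active.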 Unmarked numbers belong to inactive results. Calls of active or inactive are those of the source.

Key:
Test in all cases: NCI-60 one-dose screen, 48 h (100 = growth as untreated, 0 = no growth, -100 = all killed)
Details in all cases: 10 µM unless noted
NCI-H23 lung = tested on: NCI-H23 lung
NCI-H226 lung = tested on: NCI-H226 lung
NCI-H322M lung = tested on: NCI-H322M lung
HOP-62 NSCLC = tested on: HOP-62 NSCLC
NCI-H460 lung = tested on: NCI-H460 lung
HOP-92 NSCLC = tested on: HOP-92 NSCLC
A549/ATCC NSCLC = tested on: A549/ATCC NSCLC
786-0 renal = tested on: 786-0 renal
COLO 205 colon = tested on: COLO 205 colon
DU-145 prostate = tested on: DU-145 prostate
K-562 leukemia = tested on: K-562 leukemia
MALME-3M melanoma = tested on: MALME-3M melanoma
MDA-MB-231 breast = tested on: MDA-MB-231 breast
RXF 393 renal = tested on: RXF 393 renal
SF-268 CNS = tested on: SF-268 CNS
SF-295 CNS = tested on: SF-295 CNS
SF-539 CNS = tested on: SF-539 CNS
UACC-257 melanoma = tested on: UACC-257 melanoma
M14 melanoma = tested on: M14 melanoma

SMILES	growth (NCI-H23 lung)	growth (NCI-H226 lung)	growth (NCI-H322M lung)	growth (HOP-62 NSCLC)	growth (NCI-H460 lung)	growth (HOP-92 NSCLC)	growth (A549/ATCC NSCLC)	growth (786-0 renal)	growth (COLO 205 colon)	growth (DU-145 prostate)	growth (K-562 leukemia)	growth (MALME-3M melanoma)	growth (MDA-MB-231 breast)	growth (RXF 393 renal)	growth (SF-268 CNS)	growth (SF-295 CNS)	growth (SF-539 CNS)	growth (UACC-257 melanoma)	growth (M14 melanoma)
CC[C@@H](c1ccc(O)c(O)c1)[C@@H](CC)c1ccc(O)c(O)c1	96.6%	105%	97%	106%	111%	69.6%	107%	100%	9.38% (active)	110%	31.8%	39.2%	89.7%	71.5%	98%	130%	102%	101%	62.4%
COc1cc(C2CC(c3ccc(C)cc3)=NN2C=O)ccc1OCCN(C)C (centres undefined)	106%	86.4%	94.3%	87.9%	99%	77.7%	84.6%	101%	95.8%	105%	83%	83.1%	97.2%	79.8%	89.8%	97.4%	89.5%	92.9%	–
COc1cc(-c2nc3sc4c(c3c(=O)[nH]2)CCCCCC4)cc(OC)c1OC	22.3%	60.9%	39%	29.6%	8.85% (active)	42.7%	25.8%	40.7%	-24.2% (active)	12.1%	5.92% (active)	25.6%	7.21% (active)	0.561% (active)	27.2%	13.7%	-5.36% (active)	63.7%	–
COc1ccc(Oc2ccccc2NC(=O)CNC(=O)c2cccc3ccccc23)cc1	36.7% [5 µM]	61.4% [5 µM]	45.5% [5 µM]	31.5% [5 µM]	11.9% [5 µM]	52.1% [5 µM]	20.8% [5 µM]	30.1% [5 µM]	-20% [5 µM] (active)	17.5% [5 µM]	8.48% [5 µM] (active)	72.9% [5 µM]	29.4% [5 µM]	10.3% [5 µM]	44.1% [5 µM]	13.2% [5 µM]	-21.5% [5 µM] (active)	48.6% [5 µM]	12.6% [5 µM]
CC(C)N(Cc1ccccc1)c1c(S)ssc1=S	22.8%	14.2%	7.56% (active)	9.6% (active)	4.45% (active)	-36.2% (active)	4.58% (active)	10.6%	-40.1% (active)	10.7%	15.1%	-4.76% (active)	2.92% (active)	-17.4% (active)	28.8%	-5.63% (active)	2.54% (active)	5.96% (active)	17.6%
O=C(CNC(=O)c1cccc2ccccc12)Nc1ccccc1Oc1ccc(O)cc1	37.2% [5 µM]	62.7% [5 µM]	41.3% [5 µM]	35.7% [5 µM]	14.5% [5 µM]	77.5% [5 µM]	27.4% [5 µM]	29.3% [5 µM]	5.7% [5 µM] (active)	19.5% [5 µM]	9.54% [5 µM] (active)	57.9% [5 µM]	47.7% [5 µM]	-2.89% [5 µM] (active)	51.7% [5 µM]	6.5% [5 µM] (active)	-11% [5 µM] (active)	76.7% [5 µM]	9.58% [5 µM] (active)
COc1cccc(-c2nc(-c3ccc(N)cc3)co2)c1	106%	94.2%	102%	108%	115%	86.8%	84.9%	94.4%	141%	102%	84.5%	114%	88.1%	93.2%	128%	92.8%	110%	93.1%	91.1%
C[C@@H]1C[C@@H]([C@@H](CC2CC(=O)NC(=O)C2)OC(=O)CC(=O)c2ccccc2)C(=O)[C@@H](C)C1	13.9%	4.07% (active)	-19.5% (active)	13.5%	12.1%	9.2% (active)	1.76% (active)	1.2% (active)	10.2%	11.8%	17.7%	-0.912% (active)	17.5%	-13.7% (active)	15.6%	4.68% (active)	5.1% (active)	-4.59% (active)	10.9%
O=C1c2cc3c(cc2-c2c1c1ccc(Cl)cc1c(=O)n2CCCNCCO)OCO3	-73% (active)	-70.9% (active)	-84.5% (active)	-81.4% (active)	-75.4% (active)	-79.4% (active)	-82.2% (active)	-81.6% (active)	-88.6% (active)	-93.7% (active)	-78.3% (active)	-84.8% (active)	-79.5% (active)	-78.6% (active)	-76.7% (active)	-86.9% (active)	-84.6% (active)	-59% (active)	-83.3% (active)
Nc1c(C(=O)Nc2cccc(Cl)c2)sc2nc3c(cc12)C(O)CCC3 (centres undefined)	29.8%	62.3%	62.3%	46.8%	11.2%	13.6%	24.7%	53.3%	5.9% (active)	7.3% (active)	10.6%	40.2%	42.6%	-25.4% (active)	50.2%	13.7%	-24.9% (active)	66.1%	17.1%
COc1cnc2c(c1)C(=O)c1c-2n(CCCn2ccnc2)c(=O)c2cc(F)ccc12	-36.7% (active)	-67.9% (active)	-1.28% (active)	-29.8% (active)	-62.9% (active)	-15.9% (active)	-20.8% (active)	-62.6% (active)	-34% (active)	-56.4% (active)	-4.93% (active)	-52.2% (active)	5.66% (active)	-55.9% (active)	3.73% (active)	-5.57% (active)	-60.6% (active)	-34.7% (active)	-39.9% (active)
COc1cc(/C=C2\CN(S(=O)(=O)c3ccc(C)cc3)C/C(=C\c3cc(CN4CCOCC4)c(O)c(OC)c3)C2=O)cc(CN2CCOCC2)c1O	-57.1% (active)	-40.2% (active)	-15.6% (active)	-16% (active)	-46.9% (active)	-30.3% (active)	19.4%	-54.3% (active)	-25.5% (active)	29.1%	10.4%	-25.7% (active)	5.67% (active)	-87.3% (active)	7.91% (active)	-34.1% (active)	-3.63% (active)	-28.6% (active)	-40.5% (active)
O=C(/C=C/c1cccc(Nc2ccnc3cc(Cl)ccc23)c1)c1ccc(Cl)cc1	45.9%	49.5%	67.3%	50.2%	66.7%	45.8%	79.4%	58%	80.1%	59.6%	14.6%	62.5%	60.4%	71.9%	69.2%	40.2%	62.5%	61.3%	54.3%
c1ccc2c(-c3nc4ccccc4[nH]3)cccc2c1	44.2%	79%	64.5%	43%	15.5%	53.3%	38.6%	55.5%	24.6%	33.6%	14.5%	38.1%	41.4%	31%	61.4%	61.4%	37.1%	35.7%	3.75% (active)
